PubChem BioAssay
Activity calls are given as the source filed them.

Assays:
[1] = tested on: PRMT1 (protein arginine N-methyltransferase 1); assay: PRMT1 binders on small-molecule microarrays, primary screen, biochemical, small-molecule microarray, 635 nm fluorescence (AID 1088); details: small-molecule microarray binding, higher = more signal;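 note: binding of Prmt1 protein to compounds spotted on small-molecule microarray slides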
[2] = yeast growth modulation, basal conditions, primary screen, YJM789 clinical isolate, OD600, 24 h (AID 1089);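 note: growth of clinical yeast isolate S. cerevisiae YJM 789 seeded 1000 cells per well; test concentration not given here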; details: S. cerevisiae YJM789 growth, higher = more signal, called active from +8 up or from −8 down
[3] = fission yeast growth modulation, primary screen, strain 972, OD600, 24 h, no modulator (AID 1090);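 note: basal condition with compound alone and no growth modifier present; test concentration not given here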; details: S. pombe 972 growth, higher = more signal, called active from +8 up or from −8 down
[4] = S. cerevisiae growth modulation with rapamycin, primary screen, strain BY4716, OD600, 96 h (AID 1091); details: higher = more signal, called active from +8 up or from −8 down; note: test concentration not given here
[5] = molecular target: Torsin-1A-interacting protein 2 (Homo sapiens) (UniProt Q8NFQ8); assay: LULL1 binders on small-molecule microarray, primary screen, cell lysate, human LULL1 lysate, 635/667 nm fluorescence (AID 1092); details: hLULL1 lysate binding, 635 nm fluorescence, higher = more signal;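 note: probe is lysate of COS7 cells overexpressing human LULL1; score merges per-feature 667 nm fluorescence with signal-to-noise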
Sequence of Torsin-1A-interacting protein 2 (Homo sapiens) (Q8NFQ8 whole entry, looked up): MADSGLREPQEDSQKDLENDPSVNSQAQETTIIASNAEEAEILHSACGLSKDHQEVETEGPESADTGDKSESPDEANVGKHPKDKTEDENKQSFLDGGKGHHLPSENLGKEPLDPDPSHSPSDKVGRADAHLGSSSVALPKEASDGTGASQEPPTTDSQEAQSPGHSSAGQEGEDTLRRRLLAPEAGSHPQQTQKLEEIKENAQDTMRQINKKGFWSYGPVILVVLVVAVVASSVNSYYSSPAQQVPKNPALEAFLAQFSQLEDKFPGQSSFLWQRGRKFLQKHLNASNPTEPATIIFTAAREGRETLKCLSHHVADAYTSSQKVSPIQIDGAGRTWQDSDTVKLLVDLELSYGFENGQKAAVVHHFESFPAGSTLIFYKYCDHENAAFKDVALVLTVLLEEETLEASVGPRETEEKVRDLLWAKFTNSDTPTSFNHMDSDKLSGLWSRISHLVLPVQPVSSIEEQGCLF

[6] = E. coli growth modulation, two-sided OD650, primary screen, E. coli filamentation project, strain DRC41, 24 h (AID 1093); details: OD650, 24 h, higher = more signal, called active from +8 up or from −8 down;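 note: MC1000 strain lacking acrAB efflux and sulA so SOS filamentation is blocked; test concentration not given here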
[7] = small-molecule microarray binders of probe aLefty2, primary screen, biochemical, biotinylated probe, 635/667 nm fluorescence (AID 1094); details: higher = more signal;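 note: score merges spot fluorescence near 667 nm with spot signal-to-noise ratio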
[8] = tested on: Noggin (protein binding on small-molecule microarray); assay: Noggin binders on small-molecule microarray, primary screen, biochemical, 635/667 nm fluorescence (AID 1095); details: 635 nm fluorescence, higher = more signal;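 note: score merges 667 nm feature fluorescence with signal to noise over triplicate slides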
[9] = molecular target: Neurogenic locus notch homolog protein 3 (Homo sapiens) (UniProt Q9UM47); assay: NOTCH3 binders on small-molecule microarray, primary screen, biochemical, 635/667 nm fluorescence (AID 1096); details: NOTCH3 binding, 635 nm fluorescence, higher = more signal
Sequence of Neurogenic locus notch homolog protein 3 (Homo sapiens) (Q9UM47 whole entry, looked up): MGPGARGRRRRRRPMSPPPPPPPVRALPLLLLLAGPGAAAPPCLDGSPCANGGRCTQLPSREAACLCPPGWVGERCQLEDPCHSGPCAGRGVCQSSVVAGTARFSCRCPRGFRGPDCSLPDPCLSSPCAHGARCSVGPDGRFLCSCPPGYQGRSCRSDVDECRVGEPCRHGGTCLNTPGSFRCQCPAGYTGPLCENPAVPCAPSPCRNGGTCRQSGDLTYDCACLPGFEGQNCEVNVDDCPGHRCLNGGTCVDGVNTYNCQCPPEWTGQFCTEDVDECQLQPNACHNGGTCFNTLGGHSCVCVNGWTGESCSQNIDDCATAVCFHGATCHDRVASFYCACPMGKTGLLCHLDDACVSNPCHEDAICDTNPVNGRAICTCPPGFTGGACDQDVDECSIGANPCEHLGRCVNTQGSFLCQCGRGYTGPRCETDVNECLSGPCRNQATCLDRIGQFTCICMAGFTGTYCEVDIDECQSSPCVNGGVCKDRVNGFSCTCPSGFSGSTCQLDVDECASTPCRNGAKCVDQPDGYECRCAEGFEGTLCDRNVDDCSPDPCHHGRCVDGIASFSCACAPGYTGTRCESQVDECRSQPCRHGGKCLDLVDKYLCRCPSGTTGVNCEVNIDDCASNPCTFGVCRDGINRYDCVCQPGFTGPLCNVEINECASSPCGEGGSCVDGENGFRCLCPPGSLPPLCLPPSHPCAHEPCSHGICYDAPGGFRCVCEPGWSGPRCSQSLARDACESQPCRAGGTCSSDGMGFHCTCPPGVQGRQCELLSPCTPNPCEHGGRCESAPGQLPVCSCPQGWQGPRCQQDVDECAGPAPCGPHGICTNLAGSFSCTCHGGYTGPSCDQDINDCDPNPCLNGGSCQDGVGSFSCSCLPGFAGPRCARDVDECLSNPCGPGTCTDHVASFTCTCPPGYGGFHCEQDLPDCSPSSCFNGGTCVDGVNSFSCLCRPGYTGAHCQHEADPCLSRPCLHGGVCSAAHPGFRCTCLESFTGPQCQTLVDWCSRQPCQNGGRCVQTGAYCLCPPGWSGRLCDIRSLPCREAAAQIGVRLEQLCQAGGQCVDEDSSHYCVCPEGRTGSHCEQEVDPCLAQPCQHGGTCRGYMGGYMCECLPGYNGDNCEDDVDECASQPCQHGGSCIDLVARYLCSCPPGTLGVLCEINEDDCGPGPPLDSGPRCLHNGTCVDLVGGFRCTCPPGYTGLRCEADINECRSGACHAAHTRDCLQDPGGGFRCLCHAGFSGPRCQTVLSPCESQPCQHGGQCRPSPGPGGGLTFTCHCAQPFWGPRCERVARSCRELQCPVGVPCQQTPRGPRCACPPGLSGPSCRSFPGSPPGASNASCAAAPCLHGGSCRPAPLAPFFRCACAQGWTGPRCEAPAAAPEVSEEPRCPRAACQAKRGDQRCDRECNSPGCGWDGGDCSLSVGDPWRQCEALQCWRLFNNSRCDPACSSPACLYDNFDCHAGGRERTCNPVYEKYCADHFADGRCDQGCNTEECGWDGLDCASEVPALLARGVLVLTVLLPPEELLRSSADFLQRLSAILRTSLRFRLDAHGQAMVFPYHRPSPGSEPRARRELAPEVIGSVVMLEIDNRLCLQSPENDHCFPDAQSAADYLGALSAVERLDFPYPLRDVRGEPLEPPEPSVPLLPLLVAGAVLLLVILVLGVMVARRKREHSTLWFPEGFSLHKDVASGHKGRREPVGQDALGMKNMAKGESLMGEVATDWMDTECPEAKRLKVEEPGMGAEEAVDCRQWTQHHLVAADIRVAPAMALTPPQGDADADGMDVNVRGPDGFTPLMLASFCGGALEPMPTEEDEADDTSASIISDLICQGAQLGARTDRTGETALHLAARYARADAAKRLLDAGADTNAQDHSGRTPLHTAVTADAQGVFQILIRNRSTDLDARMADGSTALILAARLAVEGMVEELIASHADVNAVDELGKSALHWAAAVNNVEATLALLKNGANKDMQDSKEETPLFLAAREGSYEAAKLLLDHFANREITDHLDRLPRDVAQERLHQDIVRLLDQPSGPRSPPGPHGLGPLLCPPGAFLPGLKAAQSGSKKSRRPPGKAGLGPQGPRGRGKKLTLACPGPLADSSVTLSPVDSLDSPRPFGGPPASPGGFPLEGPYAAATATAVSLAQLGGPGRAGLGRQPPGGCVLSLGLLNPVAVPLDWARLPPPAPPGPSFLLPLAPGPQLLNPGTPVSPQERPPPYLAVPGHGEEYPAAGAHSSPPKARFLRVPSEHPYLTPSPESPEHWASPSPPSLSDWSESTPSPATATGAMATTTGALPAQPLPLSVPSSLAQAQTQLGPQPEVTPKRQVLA

[10] = small-molecule microarray binders of probe aEGFR, primary screen, biochemical, biotinylated probe, 635/667 nm fluorescence (AID 1097); details: higher = more signal;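 note: probe is a biotinylated anti-EGFR antibody binding compounds printed on slides; score combines fluorescence near 667 nm and signal to noise of each spot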
[11] = tested on: Plasmodium falciparum Sir2 (PF13_0152, Sir2A); assay: pfSir2 binders on small-molecule microarrays, primary screen, biochemical, small-molecule microarray, 635 nm fluorescence (AID 1098); details: small-molecule microarray binding, fluorescence 635 nm; higher = more signal;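 note: score merges spot fluorescence intensity with its signal-to-noise ratio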
[12] = small-molecule microarray binders of probe aDKK1, primary screen, biochemical, biotinylated probe, 635/667 nm fluorescence (AID 1099); details: higher = more signal;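 note: score merges 667nm spot fluorescence with signal to noise across triplicate slides; reference of the scale not given here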
[13] = small-molecule microarray binders of probe aCHRDL2, primary screen, biochemical, biotinylated probe, 635/667 nm fluorescence (AID 1100); details: higher = more signal
[14] = splicing luciferase reporter signal modulators, primary screen, spliceosome inhibition project, cell-based, HEK293, splice +/- reporter (AID 1101); details: luminescence, 24 h, higher = more signal, called active from +8 up or from −8 down;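 note: HEK293 cells carrying a splicing-competent luciferase reporter gene; test concentration not given here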
[15] = molecular target: Fibroblast growth factor 10 (Homo sapiens) (UniProt O15520); assay: FGF10 binders on small-molecule microarrays, primary screen, biochemical, small-molecule microarray, 635 nm fluorescence (AID 1102); details: FGF10 binding, fluorescence 635 nm, higher = more signal
Sequence of Fibroblast growth factor 10 (Homo sapiens) (O15520 whole entry, looked up): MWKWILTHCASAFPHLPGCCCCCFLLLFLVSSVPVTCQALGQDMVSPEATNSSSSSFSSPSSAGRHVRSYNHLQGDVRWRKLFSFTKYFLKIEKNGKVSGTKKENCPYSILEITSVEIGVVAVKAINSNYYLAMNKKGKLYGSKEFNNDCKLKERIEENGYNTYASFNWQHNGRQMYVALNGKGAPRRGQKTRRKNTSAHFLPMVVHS

[16] = tested on: glycogen synthase kinase-3 (GSK3A per assay name; protocol says GSK3B); assay: GSK3 binders on small-molecule microarrays, primary screen, biochemical, small-molecule microarray, 635 nm fluorescence, GSK3A (AID 1103); details: small-molecule microarray binding, fluorescence 635 nm; higher = more signal; note: the record names both GSK3A and GSK3B
[17] = molecular target: Epidermal growth factor receptor (Homo sapiens) (UniProt P00533); assay: EGFR binders on small-molecule microarrays, primary screen, biochemical, small-molecule microarray, 635 nm fluorescence (AID 1104); details: EGFR binding, higher = more signal;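 note: score merges 667 nm emission intensity with spot signal to noise over triplicate slides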
Sequence of Epidermal growth factor receptor (Homo sapiens) (P00533 whole entry, looked up): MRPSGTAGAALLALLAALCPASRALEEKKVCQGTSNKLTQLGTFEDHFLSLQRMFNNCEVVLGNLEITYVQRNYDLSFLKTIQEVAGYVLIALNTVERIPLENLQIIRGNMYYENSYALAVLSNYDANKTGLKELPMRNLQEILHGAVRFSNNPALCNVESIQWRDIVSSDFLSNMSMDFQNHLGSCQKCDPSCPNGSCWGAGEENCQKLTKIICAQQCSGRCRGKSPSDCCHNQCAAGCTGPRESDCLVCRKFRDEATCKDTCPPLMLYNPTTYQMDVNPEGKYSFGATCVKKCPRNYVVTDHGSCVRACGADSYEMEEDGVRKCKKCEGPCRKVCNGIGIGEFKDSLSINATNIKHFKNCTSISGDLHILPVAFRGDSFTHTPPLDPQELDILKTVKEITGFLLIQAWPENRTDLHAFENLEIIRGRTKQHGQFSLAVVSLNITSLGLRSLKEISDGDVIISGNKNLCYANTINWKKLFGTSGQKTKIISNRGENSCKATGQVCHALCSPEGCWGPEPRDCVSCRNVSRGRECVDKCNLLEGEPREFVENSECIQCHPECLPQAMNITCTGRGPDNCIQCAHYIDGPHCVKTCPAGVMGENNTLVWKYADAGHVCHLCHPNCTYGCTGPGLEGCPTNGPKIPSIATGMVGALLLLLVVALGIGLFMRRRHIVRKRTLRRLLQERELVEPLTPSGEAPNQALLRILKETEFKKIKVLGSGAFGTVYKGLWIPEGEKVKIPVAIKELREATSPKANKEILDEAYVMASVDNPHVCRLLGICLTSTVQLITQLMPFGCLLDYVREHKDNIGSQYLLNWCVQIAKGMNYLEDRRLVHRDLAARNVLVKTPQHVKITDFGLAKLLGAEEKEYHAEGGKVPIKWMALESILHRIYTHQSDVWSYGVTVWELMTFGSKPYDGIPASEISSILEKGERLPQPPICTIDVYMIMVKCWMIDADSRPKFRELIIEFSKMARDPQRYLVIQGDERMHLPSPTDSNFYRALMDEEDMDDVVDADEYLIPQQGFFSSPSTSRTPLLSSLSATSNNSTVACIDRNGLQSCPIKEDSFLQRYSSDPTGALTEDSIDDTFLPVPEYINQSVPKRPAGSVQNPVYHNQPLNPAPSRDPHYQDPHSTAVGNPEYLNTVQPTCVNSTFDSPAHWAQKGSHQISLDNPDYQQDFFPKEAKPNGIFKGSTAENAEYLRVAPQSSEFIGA

[18] = molecular target: Follistatin-related protein 3 (Homo sapiens) (UniProt O95633); assay: FSTL3 binders on small-molecule microarrays, primary screen, biochemical, small-molecule microarray, 635 nm fluorescence (AID 1105); details: FSTL3 binding, higher = more signal;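 note: score merges emission near 667 nm and signal to noise per printed spot across three slides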
Sequence of Follistatin-related protein 3 (Homo sapiens) (O95633 whole entry, looked up): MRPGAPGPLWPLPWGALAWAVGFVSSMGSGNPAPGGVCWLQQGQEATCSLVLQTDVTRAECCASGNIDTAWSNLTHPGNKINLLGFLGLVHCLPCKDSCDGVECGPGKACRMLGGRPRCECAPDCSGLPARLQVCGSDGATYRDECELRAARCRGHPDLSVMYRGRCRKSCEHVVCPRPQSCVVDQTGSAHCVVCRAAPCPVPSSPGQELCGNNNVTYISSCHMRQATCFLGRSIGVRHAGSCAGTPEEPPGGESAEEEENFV

[19] = molecular target: Dickkopf-related protein 1 (Homo sapiens) (UniProt O94907); assay: DKK1 binders on small-molecule microarrays, primary screen, biochemical, small-molecule microarray, 635 nm fluorescence scan (AID 1106); details: DKK1 binding, higher = more signal;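 note: score merges emission near 667 nm with signal to noise over three replicate slides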
Sequence of Dickkopf-related protein 1 (Homo sapiens) (O94907 whole entry, looked up): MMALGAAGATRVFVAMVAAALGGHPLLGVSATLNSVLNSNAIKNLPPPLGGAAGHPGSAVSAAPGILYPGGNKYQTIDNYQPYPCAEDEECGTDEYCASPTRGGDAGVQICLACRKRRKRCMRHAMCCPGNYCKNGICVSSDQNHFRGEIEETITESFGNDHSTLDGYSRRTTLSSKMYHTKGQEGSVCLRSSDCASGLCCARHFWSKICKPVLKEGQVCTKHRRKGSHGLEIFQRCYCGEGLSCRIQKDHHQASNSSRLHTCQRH

[20] = tested on: Inhibin beta A chain (activin A); assay: INHBA (activin A) binders on microarrays, primary screen, biochemical, small-molecule microarray, 635 nm fluorescence scan (AID 1107); details: small-molecule microarray binding, higher = more signal;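 note: mouse activin A protein probed at 4.33 µg/mL on printed slides; score merges bound-protein fluorescence near 667 nm with spot signal-to-noise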

| SMILES | composite z-score [1] | z-score [2] | z-score [3] | z-score [4] | composite z-score [5] | z-score [6] | composite z-score [7] | composite z-score [8] | composite z-score [9] | composite z-score [10] | composite z-score [11] | composite z-score [12] | composite z-score [13] | z-score [14] | composite z-score [15] | composite z-score [16] | composite z-score [17] | composite z-score [18] | composite z-score [19] | composite z-score [20] |
| --- | --- | --- | --- | --- | --- | --- | --- | --- | --- | --- | --- | --- | --- | --- | --- | --- | --- | --- | --- | --- |
| CC(C)[Si](OCCCNS(=O)(=O)c1ccc(Br)cc1)(C(C)C)C(C)C | 0.807 | -4.21 (inactive) | -3.02 (inactive) | -1.86 (inactive) | 0.716 | 3.1 (inactive) | 0.0278 | 0.578 | 1.11 | 0.0298 | 0.373 | 0.526 | 0.0951 | -0.619 (inactive) | 0.831 | 1.18 | 0.742 | 0.753 | 0.673 | -0.415 |
| CCc1cccc(NC(=O)O[C@H]2[C@H](OC(=O)Nc3ccccc3)[C@@H](OC(=O)Nc3ccccc3)[C@@H](OC)O[C@@H]2CO)c1 | 1.54 | 1.77 (inactive) | 2.57 (inactive) | 1.97 (inactive) | 3.25 | -0.0576 (inactive) | -0.142 | 1.81 | 1.06 | -0.0549 | 1.35 | 0.169 | 0.37 | -0.0187 (inactive) | 1.54 | 1.07 | 0.0832 | 1.41 | 0.319 | 0.451 |
| Cc1ccc(N2C(=O)c3ccccc3[C@@H](C(=O)NCC(F)(F)F)[C@@H]2c2ccc(CO)cc2)nc1 | -0.359 | -0.678 (inactive) | -1.24 (inactive) | 3.03 (inactive) | -0.338 | 1.08 (inactive) | 0.0143 | -2.15 | -1.01 | -0.157 | 1.72 | 0.476 | 1.22 | -1.08 (inactive) | -1.15 | -1.18 | -2.69 | -1.83 | -1.69 | -1.57 |
| C#CCCCON=C1C[C@@H](O)[C@@H](O)[C@@H]2[C@@H]3C(=O)N(Cc4ccc5c(c4)OCO5)C(=O)[C@@H]3CC[C@@H]12 | 0.652 | 0.755 (inactive) | 0.783 (inactive) | 0.271 (inactive) | 0.852 | 0.105 (inactive) | -0.0367 | -0.0201 | 0.0568 | -0.0389 | 0.211 | -0.136 | 0.0822 | -0.117 (inactive) | 0.42 | 0.257 | 0.336 | 0.862 | 0.278 | 0.308 |
| Cc1ccccc1C(O)C1C=CC2C(=O)N(c3ccccc3)C(=O)C2N1Nc1ccc(C#N)cc1 (stereo not given) | 1.51 | 0.907 (inactive) | 1.85 (inactive) | 3.52 (inactive) | 2.89 | 0.478 (inactive) | 0.854 | 0.247 | 1.07 | 0.413 | 1.56 | 1.35 | 1.4 | 0.898 (inactive) | 1.16 | 1.3 | 0.832 | 1.05 | 0.311 | 0.958 |
| Cc1ccc(S(=O)(=O)c2cc3oc2CC[C@@H](CO)NC(=O)N(C)Cc2cn(nn2)C[C@H](Cc2ccccc2)NC3=O)cc1 | 0.0985 | 0.342 (inactive) | -0.772 (inactive) | 0.0417 (inactive) | 1.66 | 2.79 (inactive) | -0.131 | 0.0818 | -0.773 | -0.156 | 1.36 | -0.122 | -0.0291 | -0.0233 (inactive) | -0.0287 | 0.164 | -0.497 | -0.233 | -0.266 | -0.171 |
| C=CC[C@]1(C(=O)N2CCCCC2)N=C(c2ccc(OCCCO)cc2)O[C@H]1c1ccccc1N=[N+]=[N-] | 1.58 | -0.534 (inactive) | -1.18 (inactive) | 0.946 (inactive) | 3.44 | 0.208 (inactive) | 0.619 | 1.17 | 1.08 | 0.561 | 1.55 | 1.26 | 1.42 | -0.461 (inactive) | 0.975 | 1.27 | 0.292 | 1.3 | -0.0913 | 1.06 |
| O=C1O[C@H](c2ccccc2)[C@H](c2ccccc2)N2[C@H]1[C@@H](C(=O)Nc1nc3ccccc3s1)[C@]1(C(=O)Nc3ccc(C#CC4=CCCCC4)cc31)[C@H]2c1ccccc1OCCO | 1.56 | 2.17 (inactive) | 1.82 (inactive) | 4.5 (inactive) | 2.35 | -0.0227 (inactive) | -0.0778 | 1.53 | 1.1 | 0.0564 | 1.51 | -0.0804 | -0.262 | -1.69 (inactive) | 1.14 | 1.02 | 0.516 | 1.27 | 0.574 | 0.345 |
| CO[C@H]1COC(=O)[C@@H](C)COC(=O)[C@H](Cc2ccccc2)NC(=O)CC=C[C@H]1C | 0.525 | -0.662 (inactive) | -1.25 (inactive) | -0.544 (inactive) | -0.274 | 0.331 (inactive) | -0.302 | 1.26 | 0.722 | -0.188 | 0.7 | -0.416 | -1.09 | -0.776 (inactive) | 0.457 | 0.0364 | 1.04 | 1.06 | 1.5 | 1.15 |
| CN(C)CCCC[C@@H]1NC(=O)[C@@H]2C[C@H](C(=O)NCCCCCNC(=O)CS)[C@H](c3ccc(O)cc3)N2C1=O | 1.42 | 0.081 (inactive) | -1.42 (inactive) | -0.342 (inactive) | 0.863 | 1.14 (inactive) | -0.0079 | 1.88 | 0.208 | 0.268 | 1.19 | 0.0418 | -0.109 | -0.812 (inactive) | 1.11 | 0.667 | 0.0635 | 1.18 | 1.81 | 0.687 |
